Results: PubChem BioAssay (Tox21)
Records with an inconclusive call do not appear. Calls of active or inactive are those of the source. Calls come from the whole dose curve; as a rule, active = well fitted activation curve with a large enough effect in the signal ratio in the repeat runs (not every such curve was filed as active); inconclusive = weak or mixed curves, or effect the other way; inactive = flat fitted curve, though single readings scatter; the % refers to the signal ratio.

Experiment: qHTS assay to identify small molecule agonists of the endoplasmic reticulum stress response signaling pathway (AID 1159516)
Conditions: ESRE-bla HeLa, ER stress beta-lactamase reporter, 5 h; series mostly up to 61 µM; activation: at the top concentration
Source text: National Center for Advancing Translational Sciences [NCATS]
NIH Chemical Genomics Center [NCGC]
U.S. Environmental Protection Agency [EPA]
National Institutes of Environmental Health Sciences [NIEHS]
National Toxicology Program [NTP]
U.S. Food and Drug Administration [FDA]
Endoplasmic Reticulum (ER) plays an important role in cellular signaling, protein folding/maturation, stress response, lipid biosynthesis, calcium storage and release etc. Under stress conditions, proteins in ER misfold or unfold, and leading to the expression of ER stress responsive genes. ER stress has been associated with a variety of pathophysiological conditions such as cancer, inflammation, neurodegenerative diseases, diabetes, ischemic heart disease etc. To identify the compounds that induce ER stress response, an ER stress reporter cell line, CellSensor ESRE-bla HeLa (Life Technologies, Carlsbad, CA) containing a beta-lactamase reporter gene under control of the Endoplasmic reticulum Stress Response Element (ESRE) was used to screen Tox21 10K compound library.
Tox21 Assay Protocol Summary:
ESRE-bla HeLa cells were dispensed at 1,500 cells/6 uL of assay medium per well into black wall/clear-bottom 1536-well plates using a Multidrop Combi (ThermoFisher Scientific, Waltham, MA) dispenser. After the assay plates were incubated at 37 C and 5% CO2 for an overnight, 23 nL of compounds dissolved in DMSO, positive controls or DMSO only was transferred to the assay plate by a Pintool station (Kalypsys, San Diego, CA). The assay plates were incubated at 37 C and 5% CO2 for 5 hr. One uL of LiveBLAzer B/G FRET substrate (Life Technologies) was added using a Flying Reagent Dispenser (Aurora Discovery, San Diego, CA) and the plates were incubated at room temperature for 2 hr. Fluorescence intensity (405 nm excitation, 460 nm and 530 nm emissions) was measured using an Envision plate reader (PerkinElmer, Shelton, CT).
% is set by controls: 0 for no effect and ±100 for the full control effect.

SMILES	activation
CC(=O)N(CC(O)CO)c1c(I)c(C(=O)NCCO)c(I)c(C(=O)NCC(O)CO)c1I (stereo not given)	4.12% (inactive)
CC(C)c1cc2c(cc1S(=O)(=O)O)[C@@]1(C)CCC[C@@](C)(C(=O)O)[C@@H]1CC2	0.35% (inactive)
CCc1cccc2c(CCO)c[nH]c12	-1% (inactive)
Cc1[nH]c(=O)c(C#N)cc1-c1ccc2nccn2c1	0.174% (inactive)
COc1ccc2c(c1)c(CC(=O)OCC(=O)O)c(C)n2C(=O)c1ccc(Cl)cc1	-5.99% (inactive)
Cc1nc2c([nH]1)c(=O)n(C)c(=O)n2Cc1ccco1	-4.9% (inactive)
O=Cc1cccc([N+](=O)[O-])c1	-0.132% (inactive)
Brc1c(NC2=NCCN2)ccc2nccnc12	5.1% (inactive)
CN1CCCC1	2.37% (inactive)
NS(=O)(=O)c1cc(C(=O)NN2C[C@H]3[C@H]4CCC(C4)[C@H]3C2)ccc1Cl	3.1% (inactive)
C=CCS(=O)(=O)O	-0.152% (inactive)
Cc1ccc(=O)n(-c2ccccc2)c1	-0.492% (inactive)
CC(=O)OCC(=O)[C@@]1(O)CC[C@H]2[C@@H]3CCC4=CC(=O)CC[C@]4(C)[C@H]3C(=O)C[C@@]21C	-1.55% (inactive)
CN(C(=O)c1c(O)c2ccccc2n(C)c1=O)c1ccccc1	-0.711% (inactive)
NC(=O)COCCN1CCN(C(c2ccccc2)c2ccc(Cl)cc2)CC1 (stereo not given)	1.61% (inactive)
COCCc1ccc(OCC(O)CNC(C)C)cc1 (stereo not given)	3.94% (inactive)
Cc1cccn2c(=O)c(-c3nnn[nH]3)cnc12	2.59% [at 28.5 µM] (inactive)
CC(C)(O)C(=O)c1ccccc1	-0.0413% (inactive)
O=C1CCCC(=O)C1	-0.933% (inactive)
O=c1cc(CO)occ1O	-0.733% (inactive)

SMILES	activation
CCn1ccnc1CC1COc2ccccc2O1 (stereo not given)	0.838% (inactive)
COC(=O)[C@@H](N)Cc1ccc(O)c(O)c1	-0.984% (inactive)
CN1C(=O)N(C)C(O)C1O (stereo not given)	5.08% (inactive)
C=CCCCCCCCCC=O	-1.3% (inactive)
C[C@](N)(Cc1ccc(O)cc1)C(=O)O	0.0819% [at 6.95 µM] (inactive)
CCO/C([O-])=N/c1c[n+](N2CCOCC2)no1	1.01% (inactive)
CCc1nccnc1CC	4.18% [at 28.5 µM] (inactive)
O=c1n(CCO)c(=O)n(CCO)c(=O)n1CCO	-1.79% [at 78.8 µM] (inactive)
CC/C=C\CC/C=C/C(OCC)OCC	-2.7% (inactive)
COc1nc(N)nc2c1ncn2[C@@H]1O[C@H](CO)[C@@H](O)[C@@H]1O	2.18% (inactive)
O=C(O)COc1nn(Cc2ccccc2)c2ccccc12	-0.644% (inactive)
CCN(Cc1ccncc1)C(=O)C(CO)c1ccccc1 (stereo not given)	-0.29% (inactive)
NS(=O)(=O)c1ccccc1Cl	0.138% (inactive)
C/C=C(\C)C#N	0.529% (inactive)
CCOC(=O)[C@H](CCc1ccccc1)N[C@@H](C)C(=O)N1[C@H](C(=O)O)C[C@@H]2CCC[C@@H]21	0.632% (inactive)
CN1CCC(=C2c3ccccc3CC(=O)c3sccc32)CC1	1.05% (inactive)
CC(C)(c1ccc(O)cc1)c1ccc(O)cc1	-3.19% [at 78.8 µM] (inactive)
C[C@@H]1CCN(C(=O)[C@H](CCCN=C(N)N)NS(=O)(=O)c2cccc3c2NC[C@H](C)C3)[C@@H](C(=O)O)C1	0.67% (inactive)
ClC(Cl)(Br)Br	0.112% (inactive)
CN1CCN(c2cc3c(cc2F)c(=O)c(C(=O)O)cn3-c2ccc(F)cc2)CC1	2.58% (inactive)
